Compounds with a hit are over-represented: about 2.8% of the library has one in this group of screens.
KLK7 zymogen act – proKLK7 zymogen activators, primary screen, biochemical, fluorescence intensity. purified proKLK7, EDANS-DABCYL substrate fluorescence; 100% is mature enzyme control, 0% vehicle. activation, % at 7 µM. 0.9% of 370,000 active. AID 652039, 2013;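 active = activation above the mean of all tested compounds plus 3 SD, computed per campaign excluding outliers beyond control limits, cut at about 13% in these data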
PG9 binder – binders of HIV-1 gp120 antibody PG9, primary screen, biochemical, TR-FRET; inhibition, % at 6.7 µM; 0.43% of 360,000 active; TR-FRET gp120-PG9 antibody binding; HIV-1 gp120 / PG9 antibody interaction; in the data active = inhibition above about 8.5%
Rev-erbA mod – modulators of Rev-erb alpha DNA binding, primary screen, biochemical, FITC-DNA, fluorescence polarization, uHTS; Rev-erbα–FITC-DNA binding, 90 min; activity, % at 10 µM; 0.79% of 370,000 active;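 active = activity above about 14%, limit read from the data; passing the limit was not always enough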
Target sequence (P20393 whole entry, looked up): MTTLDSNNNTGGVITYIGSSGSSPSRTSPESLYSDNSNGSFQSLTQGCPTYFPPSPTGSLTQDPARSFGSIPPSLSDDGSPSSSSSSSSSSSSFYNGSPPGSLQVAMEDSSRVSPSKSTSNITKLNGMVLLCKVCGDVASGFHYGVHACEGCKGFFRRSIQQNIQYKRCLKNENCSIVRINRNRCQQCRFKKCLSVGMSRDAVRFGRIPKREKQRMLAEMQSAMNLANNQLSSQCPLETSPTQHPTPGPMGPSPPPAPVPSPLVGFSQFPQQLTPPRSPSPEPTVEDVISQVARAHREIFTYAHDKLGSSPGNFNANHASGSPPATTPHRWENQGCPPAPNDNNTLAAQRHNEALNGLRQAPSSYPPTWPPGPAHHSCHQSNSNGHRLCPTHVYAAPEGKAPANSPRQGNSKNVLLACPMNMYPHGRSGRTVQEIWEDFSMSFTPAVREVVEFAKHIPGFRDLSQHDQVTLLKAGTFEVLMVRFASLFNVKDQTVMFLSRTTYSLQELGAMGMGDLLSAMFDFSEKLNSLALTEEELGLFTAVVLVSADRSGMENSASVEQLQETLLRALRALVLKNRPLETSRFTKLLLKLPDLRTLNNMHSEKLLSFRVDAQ
PP5 primary – PP5 phosphatase inhibitors, primary screen, biochemical, fluorescence; Serine/threonine-protein phosphatase 5 (Homo sapiens), P53041; purified PP5c, OMFP substrate fluorescence; inhibition, % at 6.7 µM; 0.18% of 320,000 active;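 active = inhibition above the campaign's mean inhibition across all tested compounds plus 3 SD, cut at about 9.5% in these data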
PP1 inh – PP1-alpha phosphatase inhibitors, primary screen, counter-screen for PP5 inhibitor project, biochemical, fluorescence, OMFP substrate, single point. 0.9% of 320,000 active. AID 2235, 2010. purified PP1alpha. inhibition, % at 6.7 µM;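 active = inhibition above the mean inhibition of all tested compounds plus 3 SD, computed separately for each screening campaign, cut at about 15% in these data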
GASC-1 inh – inhibitors of GASC-1 histone demethylase, primary screen, biochemical, fluorescence, DELFIA europium. GST-JMJD2C(1-420) H3K9me3 demethylation. inhibition, % at 2.35 µM. 0.069% of 330,000 active. AID 2099, 2009;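 active = more than half of a compound's replicate wells show inhibition beyond 50%, single wells judged on their own value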;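 also: signal counts dimethyl H3K9 product captured on neutravidin plate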
PG9 bind confirm – binders of anti-gp120 antibody PG9, confirmation, biochemical, TR-FRET; shares compounds with PG9 binder; TR-FRET PG9 antibody binding; inhibition, % at 6.7 µM; 90% of 1,500 active; AID 651571, 2012; in the data active = inhibition above about 9%
PGV04 counter – binders of control antibody PGV04, counter-screen for PG9 antibody binder project, biochemical, TR-FRET, distinct HIV envelope site; shares compounds with PG9 binder; TR-FRET PGV04 antibody-gp120 binding; inhibition, % at 6.7 µM; 95% of 1,500 active; AID 651604, 2012; in the data active = inhibition above about 9.5%
proKLK7 act conf – proKLK7 zymogen activators, confirmation, biochemical, fluorescence intensity, triplicate. shares compounds with KLK7 zymogen act. 68% of 3,200 active. purified proKLK7, EDANS-DABCYL substrate fluorescence; scaled: vehicle 0, mature enzyme 100. activation, % at 7 µM;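 active = activation, as change over the incubation, above the mean of all tested compounds plus 3 SD, cut at about 13% in these data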
EDANS interfere – EDANS-DABCYL substrate optical interference, artefact control for kallikrein-7 zymogen activator project, biochemical, fluorescence intensity, high throughput; activation, % at 7 µM; no enzyme, 4 h; solvent 0%, active enzyme control 100%; shares compounds with KLK7 zymogen act; 80% of 3,200 active;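 active = activation above the all-compound mean plus 3 SD, ignoring values outside control-based bounds, cut at about 4.8% in these data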;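 also: value is the 4 h activation minus the activation read at time zero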
Rev-erbA confirm – modulators of Rev-erb alpha DNA binding, confirmation, biochemical, FITC-DNA, fluorescence polarization, single point. shares compounds with Rev-erbA mod. 90 min. activation, % at 25 µM. 61% of 3,000 active. AID 1259319, 2017;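 active = activation at or above a set limit, or at least 3 SD above the negative control mean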
Hits are given with their value; n = inactive; x = not tested or not shown; ! = not confirmed by another sample.

SMILES	KLK7 zymogen act	PG9 binder	Rev-erbA mod	PP5 primary	PP1 inh	GASC-1 inh	PG9 bind confirm	PGV04 counter	proKLK7 act conf	EDANS interfere	others
CC[C@H]1C=C[C@@H](C(=O)NS(=O)(=O)c2ccc(C)cc2)N(C(C)=O)C1	n	x	n	x	x	x	x	x	x	x
O=C(CCc1nc2sc3c(c2c(=O)[nH]1)CCCC3)Nc1cccc(Cl)c1	n	36	30	n	n	n	28	38	x	x	Rev-erbA confirm=21
Cc1ccc(-c2cc(C(=O)O)c3cc(Br)ccc3n2)s1	14	23	n	x	x	n	28	43	22	26
CCOC(=O)CC[C@H]1CC[C@]2(CCCN(C(=O)c3ccc4ccccc4n3)C2)O1	n	x	n	x	x	x	x	x	x	x
Cc1ccc(CN2CCSc3ccc(C(=O)NCCCN4CCN(C)CC4)cc32)cc1	39	25	n	n	n	n	29	34	n	n
CC(OC(=O)c1cc(Br)ccc1O)C(=O)NCc1ccc2c(c1)OCO2 (stereo not drawn)	n	20	35	n	n	n	33	69	x	x	Rev-erbA confirm=23
CC1Cc2ccccc2N1C(=O)COC(=O)c1cccc(Br)c1 (stereo not drawn)	n	n	n	n	n	n	x	x	x	x
COc1ccc2c(-c3ccccc3)cc(N3CCOCC3)nc2c1	n	n	n	n	n	n	x	x	x	x
CN(C)CCNC(=O)c1coc(=O)c(Br)c1	n	n	n	n	n	n	x	x	x	x
COc1ccc(C(=O)Nc2nc3ccc(S(C)(=O)=O)cc3s2)cc1	n	46	27	n	n	n	41	58	x	x	Rev-erbA confirm=n
Nn1c(SCC(=O)N2c3ccccc3Sc3ccc(Cl)cc32)nnc1-c1n[nH]c2c1CCC2	n	x	n	x	x	x	x	x	x	x
COC(=O)[C@]12C[C@H](CC(=O)NCc3cccc(C(F)(F)F)c3)C(=O)N(Cc3cccc4ccccc34)C1=C[C@H](C1CCCC1)O[C@@H]2C	n	x	n	x	x	x	x	x	x	x
CC1=Nc2ccc(C)cc2/C1=C/c1c(N)n2oc(C)cc2nc1=O	48!	17!	n	n	n	n	20	43	25	35
Cc1ccc(-n2c(SCC(=O)Nc3ccccc3-c3ccccc3)nnc2-c2ccco2)cc1	n	x	n	x	x	x	x	x	x	x
CC[C@@]1(O)C(=O)OCc2c1cc1n(c2=O)Cc2cc3c(CN(C)C)c(O)ccc3nc2-1	60	12	n	n	n	n	12	20	70	76
N/C(=N\OC(=O)COc1ccc2ccccc2c1Br)c1ccccn1	n	n	n	n	n	n	x	x	x	x
N#Cc1c(N2CCCCC2)nc(N)c2c(N)nc3c(c12)CC(CCl)O3 (stereo not drawn)	14	21	n	n	n	n	23	35	n	n
CC1Cc2ccccc2N1C(=O)COC(=O)c1cc(Br)ccc1O (stereo not drawn)	n	20	35	n	n	n	n	n	x	x	Rev-erbA confirm=25
CCCn1c(/C=C/c2cc[n+](C)cc2)nc2ccccc21	50	10	n	n	n	n	13	15	61	72
O=C(CNSc1ccc([N+](=O)[O-])cc1[N+](=O)[O-])OCc1ccccc1	n	n	n	x	x	x	x	x	x	x

Source: PubChem BioAssay (several laboratories)
